Measured values published in PubChem BioAssay AID1159580 (chemical genetic matrix, 2015).
Several values for one entry are separate records, joined by “and”; a condition that tells them apart may be missing. Equal entries are not always repeated. About 2,000 (36%) of roughly 5,500 compounds were called active. About 18% were inconclusive and are not listed. Cut-off read from the data, not from the text of the source: active = normalized growth mostly below about 0.91 (no sharp cut-off); inconclusive = no clear call, values can overlap the other calls; inactive = mostly above about 0.92. This is one part of the list.

Assay: chemical genetic growth profiling, strain panel (AID 1159580);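 note: tested at 20 µM; growth read once vehicle control cultures reached saturation at 30 °C; 1 = growth at the plate median or of vehicle wells; lower values mean less growth of the strain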
Conditions: S. cerevisiae deletion strains, growth OD

Measured: normalized growth

CC(C)CCCC(C)C1CCC2C3CC[C@H]4CCCC[C@]4(C)C3CC[C@]12C (some centres not stated)
inactive: locus YAL013W, strain DEP1, hits give low values 1.09 | locus YAL021C, strain ccr4, hits give low values 1 | locus YAL026C, strain drs2, hits give low values 1.02 | locus YAL030W, strain snc1, hits give low values 1.02 | locus YBL061C, strain skt5, hits give low values 1.02 | locus YBR009C, strain hhf1, hits give low values 1.03 | locus YBR021W, strain FUR4, hits give low values 1.04 | locus YBR023C, strain chs3, hits give low values 1.02 | locus YBR171W, strain sec66, hits give low values 1.02 | locus YBR229C, strain ROT2, hits give low values 0.963 | locus YBR231C, strain swc5, hits give low values 1.03 | locus YBR279W, strain paf1, hits give low values 1.02 | locus YCL011C, strain gbp2, hits give low values 1.02 | locus YCL016C, strain dcc1, hits give low values 1.02 | locus YCL029C, strain bik1, hits give low values 0.985 | locus YCL061C, strain MRC1, hits give low values 1.02 | locus YCL069W, strain vba3, hits give low values 1.01 | locus YCR088W, strain abp1, hits give low values 1.01 | locus YDL005C, strain med2, hits give low values 1.02 | locus YDL035C, strain GPR1, hits give low values 0.971 | locus YDL040C, strain nat1, hits give low values 1.01 | locus YDL074C, strain BRE1, hits give low values 0.959 | locus YDL101C, strain DUN1, hits give low values 0.952 | locus YDL134C, strain PPH21, hits give low values 0.985 | locus YDL185W, strain tfp1, hits give low values 0.966 | locus YDL192W, strain arf1, hits give low values 0.983 | locus YDR001C, strain nth1, hits give low values 1.01 | locus YDR069C, strain doa4, hits give low values 1.05 | locus YDR101C, strain arx1, hits give low values 0.99 | locus YDR137W, strain rgp1, hits give low values 1 | locus YDR150W, strain NUM1, hits give low values 0.965 | locus YDR159W, strain sac3, hits give low values 1.04 | locus YDR162C, strain NBP2, hits give low values 0.964 | locus YDR195W, strain ref2 1.03 | locus YDR297W, strain sur2, hits give low values 1.02 | locus YDR318W, strain mcm21, hits give low values 1 | locus YDR334W, strain swr1, hits give low values 1.01 | locus YDR335W, strain msn5, hits give low values 1.02 | locus YDR388W, hits give low values 0.987 | locus YDR392W, strain spt3, hits give low values 0.98 | locus YDR502C, strain sam2, hits give low values 0.978 | locus YEL003W, strain gim4, hits give low values 1.03 | locus YEL037C, strain rad23, hits give low values 1.01 | locus YEL061C, strain CIN8 (second series), hits give low values 1.01 | locus YEL061C, strain CIN8, hits give low values 0.994 | locus YER015W, strain faa2, hits give low values 1.02 | locus YER016W, strain bim1, hits give low values 1.02 | locus YER110C, hits give low values 0.988 | locus YER111C, strain swi4, hits give low values 1.03 | locus YER155C, strain BEM2 (second series), hits give low values 1.04 | locus YER155C, strain BEM2, hits give low values 0.998 | locus YER167W, strain BCK2, hits give low values 1.01 | locus YFR010W, strain ubp6, hits give low values 1.02 | locus YGL078C, strain dbp3, hits give low values 0.994 | locus YGL086W, strain mad1, hits give low values 1.01 | locus YGL167C, strain pmr1, hits give low values 1.01 | locus YGL173C, strain kem1, hits give low values 1.02 | locus YGL227W, strain vid30, hits give low values 1.03 | locus YGL240W, strain doc1, hits give low values 1.05 | locus YGL248W, strain PDE1, hits give low values 0.984 | locus YGL253W, strain hxk2, hits give low values 1 | locus YGR078C, strain PAC10, hits give low values 0.967 | locus YGR135W, strain pre9, hits give low values 0.965 | locus YGR229C, strain SMI1, hits give low values 0.979 | locus YGR252W, strain gcn5, hits give low values 1 | locus YHR013C, strain ard1, hits give low values 1.05 | locus YHR027C, strain rpn1, hits give low values 1.01 | locus YHR030C, strain SLT2, hits give low values 0.997 and 0.984 | locus YHR079C, strain IRE1 (second series), hits give low values 1 | locus YHR079C, strain IRE1, hits give low values 1 | locus YHR094C, strain hxt1, hits give low values 0.988 | locus YHR129C, strain ARP1, hits give low values 0.993 | locus YHR142W, strain chs7, hits give low values 0.982 | locus YHR200W, strain rpn10, hits give low values 0.978 | locus YIL066C, strain RNR3, hits give low values 0.974 | locus YIL073C, strain SPO22, hits give low values 1.08 | locus YIL125W, strain kgd1, hits give low values 0.991 | locus YIR030C, strain dcg1, hits give low values 0.987 | locus YJL092W, strain hpr5, hits give low values 1.01 | locus YJL095W, strain BCK1 (second series), hits give low values 1.01 | locus YJL095W, strain BCK1, hits give low values 0.976 and 0.988 | locus YJL115W, strain asf1, hits give low values 1.01 | locus YJL129C, strain trk1, hits give low values 1.01 | locus YJL134W, strain LCB3, hits give low values 0.991 | locus YJL154C, strain vps35, hits give low values 1 | locus YJL164C, strain tpk1, hits give low values 1.02 | locus YJL166W, strain qcr8, hits give low values 1.02 | locus YJL168C, strain set2, hits give low values 0.988 | locus YJL187C, strain SWE1 (second series), hits give low values 0.966 | locus YJL187C, strain SWE1, hits give low values 1.02 | locus YJR043C, strain POL32, hits give low values 1.05 | locus YJR066W, strain TOR1, hits give low values 0.931
